This is an account of results in PubChem BioAssay (Tox21).

SMILES strings stand for the structures. Values without a mark were called inactive. Results filed as inconclusive are left out. Calls of active or inactive are those of the source. Unless noted, calls follow the shape of the dose curve; as a rule, active = well fitted curve in the direction sought with a large enough effect in the repeat runs; inconclusive = weak or mixed curves; inactive = no such curve, though single readings can be large; an effect the other way counts as inactive or inconclusive.

Assay [1] is described as follows: qHTS assay for small molecule agonists of the p53 signaling pathway (AID 651631; calls by dose curve; also: nearly all actives have a fitted effect of over 15% in size; also: potency is read from the fitted curve at half-maximal effect). The method in brief: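 Quantitative high-throughput format: 4,000 p53RE-bla HCT-116 cells/well, 5 h pre-incubation, 16 h compound exposure at 37 °C, 2 h room-temperature substrate step, fluorescence intensity measured.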
A general note: Quantitative high-throughput screening tests each substance at several concentrations.

The nature of assay [2]: qHTS assay for small molecules that induce genotoxicity in human embryonic kidney cells expressing luciferase-tagged ATAD5 (AID 651632). Also: nearly all actives have a fitted effect of over 15% in size. Also: potency is read from the fitted curve at half-maximal effect. The method in brief:
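Luminescent reporter readout, HEK293T ATAD5-luc line: 16 hr drug exposure (37C, 5% CO2) followed by Amplite, 30 min RT.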

The nature of assay [3]: qHTS assay for small molecule agonists of the p53 signaling pathway - cell viability (AID 651633; calls by dose curve; also: nearly all actives have a fitted effect of over 30% in size; also: potency is read from the fitted curve at half-maximal effect). In short, it runs like this:
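p53RE-bla cells, seeded at 4,000 per well and rested 5 h at 37 C/5% CO2, received compounds in DMSO for 16 h at 37 C. CellTiter-Glo was then added, and luminescence was read after 30 min at room temperature to gauge cytotoxicity.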

Assay [4] can be described thus: qHTS assay for small molecules that induce genotoxicity in human embryonic kidney cells expressing luciferase-tagged ATAD5 - cell viability (AID 651634; calls by dose curve; also: nearly all actives have a fitted effect of over 25% in size). The method in brief: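 Viability read: CellTiter-Fluor fluorescence, 30 min at 37C. Cells: HEK293T, luciferase-tagged ATAD5. Exposure: 15.5 hr, 37C, 5% CO2, compound or DMSO vehicle.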
Assay [5] in a line: qHTS assay to test for compound auto fluorescence at 590 nm (red) in HepG2 cells (AID 720674). In short, it runs like this:
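Compound auto-fluorescence is scored relative to Rose Bengal sodium, measured at 540/590 nm in live HepG2 cultures after 1 hr compound contact (37 C, 5% CO2).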

Assay [6] in a line: qHTS assay to test for compound auto fluorescence at 535 nm (green) in HepG2 cells (AID 720675).
Assay [7] can be described thus: qHTS assay to test for compound auto fluorescence at 460 nm (blue) in HEK293 cells (AID 720678). The method in brief:
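Blue read-out at excitation 405 nm and emission 460 nm follows overnight compound exposure of HEK293 cells at 37C in 5% CO2. Activity is given as auto fluorescence equivalency to triamterene.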

A short description of assay [8]: qHTS assay to test for compound auto fluorescence at 590 nm (red) in HEK293 cells (AID 720679). The method in brief:
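Red channel, Ex/Em 540/590nm; signal expressed as equivalency to Rose Bengal sodium. HEK293, 2,000 cells/well, 10% dialyzed FBS; 23 nL compound pinned after 4-5 hr attachment; overnight 37C/5% CO2 before reading.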

The nature of assay [9]: qHTS assay for small molecule disruptors of the mitochondrial membrane potential - cell viability (AID 720634; calls by dose curve; also: nearly all actives have a fitted effect of over 20% in size; also: potency is read from the fitted curve at half-maximal effect). The method in brief:
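HepG2, 1 hr compound, 37 C. ATP luminescence via CellTiter-Glo, 30 min RT, same well as m-MPI.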

Assay [10] in a line: qHTS assay for small molecule disruptors of the mitochondrial membrane potential (AID 720635). Also: potency is read from the fitted curve at half-maximal effect. In short, it runs like this:
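HepG2 cells (2,000/well) attached overnight at 37C, then took compound for 1 hr at 37C, 5% CO2. Mito-MPS dye was added for 30 min; fluorescence was read at 490/535 nm (monomers) and 540/590 nm (aggregates).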
% is scaled to controls: 0 for no effect and ±100 for the full control effect.

`CC1=C2C[C@H]3[C@@H](CC=C4C[C@@H](O)CC[C@@]43C)[C@@H]2CC[C@]12O[C@@H]1C[C@H](C)CN[C@H]1[C@H]2C`: the Potency entry in assay [1], in [2], in [3], in assay [4], in assay [6] and in [7] was “inactive” throughout. The outcome in [5] and in [8] was inactive.
With `O=C(NC(=O)c1ccccc1Cl)Nc1ccc(OC(F)(F)F)cc1`, the Potency entry in assay [1], in assay [2], in assay [4], in assay [9], in assay [10] and in assay [6] was “inactive” throughout. In assay [7], the Potency result is “inactive”. The compound was classed as inactive in [5] and in [8].
On to `O=P(Cl)(Cl)Cl`, for which the Potency result in assay [1], in assay [2], in [4], in [9], in assay [10] and in [6] was “inactive” each time. Further, the Potency entry in assay [7] was “inactive”. In addition, the compound was classed as inactive in assay [5] and in [8].
Take `CC(=O)C(Cl)C(=O)N(C)C` (stereo unspecified): the Potency entry in assay [1], in assay [2], in [9], in assay [6] and in [7] was “inactive” in each case. Moreover, the compound was classed as inactive in [5] and in assay [8].
As for `CC(C)NCC(O)c1ccccc1Cl` (stereo unspecified), the Potency result in [1], in [2], in assay [4], in assay [9], in assay [10] and in assay [6] was “inactive” each time. Besides, the Potency result in assay [7] was “inactive”. Also, the result in assay [5] and in [8] was inactive.
Turning to `CNC(=O)Oc1cc(C)cc(C(C)C)c1`, the Potency entry in [1], in [2], in assay [3], in [9], in assay [6] and in [7] was “inactive” throughout. Moreover, the result in [5] and in assay [8] was inactive.
Turning to `CCN(CC)C(=O)N[C@@H]1C=C2c3cccc4[nH]cc(c34)C[C@@H]2N(C)C1`, the Potency entry in [1], in [2], in [3], in assay [9] and in assay [7] was “inactive” each time. The Potency in [10] is 1.68 µM (active). The call in assay [5] and in assay [8] was inactive.
With `Cc1cc(C2CC2)nc(Nc2ccccc2)n1`, the Potency result in assay [1], in [2], in assay [3], in assay [4], in [6] and in assay [7] was “inactive” in each case. In addition, the compound was classed as inactive in assay [5] and in [8].
For `O=NN(CCO)CCO`, the Potency result in [1], in [2], in assay [9], in [10], in [6] and in [7] was “inactive” each time. Also, the call in assay [5] and in assay [8] was inactive.
`c1ccc2c(c1)cc1ccc3cccc4ccc2c1c34`: the Potency in [1] is 3.5 µM (active); in assay [10], 14 µM (active). Moreover, the Potency entry in assay [2] is “inactive”. Also, the result in assay [5] and in assay [8] was inactive.
Take `CCCCCON=O`: the Potency result in [1], in assay [2], in [3], in assay [9], in assay [10] and in assay [6] was “inactive” in each case. For the same compound, the Potency entry in [7] is “inactive”. The result in assay [5] and in [8] was inactive.
For the compound `CN`, the Potency result in [1], in assay [3], in [4], in assay [9], in [10] and in assay [7] was “inactive” throughout. The result in assay [5] and in assay [8] was inactive.
Turning to `CC(Cc1ccc2c(c1)OCO2)NO` (stereo unspecified), the Potency entry in assay [1], in assay [2], in [3], in [9], in assay [6] and in assay [7] was “inactive” throughout. Also, the call in assay [5] and in assay [8] was inactive.
As to `CSC1=N[C@@](C)(c2ccccc2)C(=O)N1Nc1ccccc1`, the Potency result in [1], in assay [2], in [3], in assay [6] and in [7] was “inactive” each time. Moreover, the Potency in assay [10] was 61.1 µM (active). Moreover, the compound was called inactive in assay [5] and in [8].
`[O]=[Cr][O][Cr]=[O]`: the Potency result in [1], in assay [2], in [3], in assay [4], in [6] and in assay [7] was “inactive” in each case. The compound was classed as inactive in assay [5] and in assay [8].
In the case of `N#Cc1c[nH]cc1-c1cccc2c1OC(F)(F)O2`, the values for the Potency in assay [1], in assay [9] and in assay [10] were 8.63 µM (active), 5.45 µM (active) and 2.17 µM (active), respectively. Also, the Potency entry in assay [2], in assay [4], in assay [6] and in assay [7] was “inactive” each time. Moreover, the result in assay [5] and in [8] was inactive.
As for `COC(=O)N(OC)c1ccccc1COc1ccn(-c2ccc(Cl)cc2)n1`, the Potency in assay [1] was 1.72 µM (active); in [9] it was 1.93 µM (active); in assay [10], 4.86 µM (active). For the same compound, the Potency entry in assay [2], in assay [4], in assay [6] and in assay [7] was “inactive” in each case. Besides, the result in assay [5] and in [8] was inactive.
As to `CNC(C)(C)Cc1ccccc1`, the Potency result in assay [1], in assay [2], in assay [3] and in [9] was “inactive” each time. In assay [5], the fluorescence, relative to Rose Bengal is -0.065% [at 18.6 µM]. Further, in assay [6], the fluorescence, % of fluorescein control was -0.216% [at 18.6 µM]. Moreover, the fluorescence, % of triamterene in assay [7] was 0.0048% [at 18.6 µM]. In assay [8], the fluorescence, % of fluorescent control is 0.101% [at 18.6 µM].
For the compound `C=CCBr`, the Potency result in [1], in assay [2], in assay [3], in assay [9] and in assay [7] was “inactive” in each case. In addition, the outcome in assay [5] and in [8] was inactive.
In the case of `[Cl][Hg][c]1ccccc1`, the Potency in [1] and in assay [10] was 6.11 µM (active) each time. Moreover, the Potency result in [2], in assay [6] and in assay [7] was “inactive” throughout. Moreover, the outcome in [5] and in assay [8] was inactive.
`Cc1cccc(Cc2cnc[nH]2)c1C`: the Potency result in assay [1], in assay [2], in [4], in assay [9], in [10] and in assay [6] was “inactive” throughout. In addition, the Potency result in [7] is “inactive”. Moreover, the call in [5] and in [8] was inactive.
For `Nc1ccccc1-c1ccccc1`, the Potency result in assay [1], in assay [2], in assay [3], in [9], in [6] and in assay [7] was “inactive” each time. Besides, the result in [5] and in assay [8] was inactive.
As for `Cc1nn(-c2cc(NS(C)(=O)=O)c(Cl)cc2Cl)c(=O)n1C(F)F`, the Potency entry in [1], in [2], in assay [4], in assay [9] and in assay [7] was “inactive” each time. For the same compound, the result in [5] and in assay [8] was inactive.
For `CC(O)C(=O)[O][Hg][c]1ccccc1` (stereo unspecified), the Potency is 0.545 µM (active) in [1]; 0.0969 µM (active) in assay [2]; 0.217 µM (active) in assay [3]; 5.45 µM (active) in assay [9]; 2.73 µM (active) in [10]. Besides, the compound was called inactive in assay [5] and in assay [8]. The Potency entry in assay [6] and in [7] was “inactive” in each case.
On to `C#CCO`, for which the Potency result in assay [1], in assay [2], in assay [3], in [4], in assay [6] and in assay [7] was “inactive” in each case. In addition, the compound was called inactive in assay [5] and in [8].
